# PubChem BioAssay AID1159580 (chemical genetic matrix, 2015)
# In all, about 5,500 compounds went through this assay and about 2,000 (36%) were called active. Roughly 18% stayed inconclusive and do not appear here. This is one part of the list. Unmarked numbers belong to inactive results. Cut-off read from the data, not from the text of the source: active = normalized growth mostly below about 0.91 (no sharp cut-off); inconclusive = no clear call, values can overlap the other calls; inactive = mostly above about 0.92.
# Assay: chemical genetic growth profiling, strain panel (AID 1159580);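 note: tested at 20 µM; growth read once vehicle control cultures reached saturation at 30 °C; 1 = growth at the plate median or of vehicle wells; lower values mean less growth of the strain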
# Conditions: S. cerevisiae deletion strains, growth OD
# [1] = locus YAL021C, strain ccr4, active compounds read low
# [2] = locus YAL026C, strain drs2, active compounds read low
# [3] = locus YAL030W, strain snc1, active compounds read low
# [4] = locus YBL061C, strain skt5, active compounds read low
# [5] = locus YBR009C, strain hhf1, active compounds read low
# [6] = locus YBR023C, strain chs3, active compounds read low
# [7] = locus YBR171W, strain sec66, active compounds read low
# [8] = locus YBR231C, strain swc5, active compounds read low
# [9] = locus YBR279W, strain paf1, active compounds read low
# [10] = locus YCL011C, strain gbp2, active compounds read low
# [11] = locus YCL016C, strain dcc1, active compounds read low
# [12] = locus YCL061C, strain MRC1, active compounds read low
# [13] = locus YCL069W, strain vba3, active compounds read low
# [14] = locus YCR088W, strain abp1, active compounds read low
# [15] = locus YDL005C, strain med2, active compounds read low
# [16] = locus YDL040C, strain nat1, active compounds read low
# [17] = locus YDR001C, strain nth1, active compounds read low
# [18] = locus YDR069C, strain doa4, active compounds read low
# [19] = locus YDR137W, strain rgp1, active compounds read low
# [20] = locus YDR159W, strain sac3, active compounds read low
# [21] = locus YDR297W, strain sur2, active compounds read low
# [22] = locus YDR334W, strain swr1, active compounds read low
# [23] = locus YDR335W, strain msn5, active compounds read low
# [24] = locus YDR392W, strain spt3, active compounds read low
# [25] = locus YEL003W, strain gim4, active compounds read low
# [26] = locus YEL037C, strain rad23, active compounds read low
# [27] = locus YEL061C, strain CIN8 (second series), active compounds read low
# [28] = locus YER015W, strain faa2, active compounds read low
# [29] = locus YER016W, strain bim1, active compounds read low
# [30] = locus YER111C, strain swi4, active compounds read low
# [31] = locus YER155C, strain BEM2 (second series), active compounds read low
# [32] = locus YFR010W, strain ubp6, active compounds read low
# [33] = locus YGL167C, strain pmr1, active compounds read low
# [34] = locus YGL173C, strain kem1, active compounds read low
# [35] = locus YGL227W, strain vid30, active compounds read low
# [36] = locus YGL240W, strain doc1, active compounds read low
# [37] = locus YGL253W, strain hxk2, active compounds read low
# [38] = locus YHR013C, strain ard1, active compounds read low
# [39] = locus YHR027C, strain rpn1, active compounds read low
# [40] = locus YHR030C, strain SLT2, active compounds read low
# [41] = locus YHR079C, strain IRE1, active compounds read low
# [42] = locus YHR142W, strain chs7, active compounds read low
# [43] = locus YJL092W, strain hpr5, active compounds read low
# [44] = locus YJL095W, strain BCK1 (second series), active compounds read low
# [45] = locus YJL095W, strain BCK1, active compounds read low
# [46] = locus YJL115W, strain asf1, active compounds read low
# [47] = locus YJL129C, strain trk1, active compounds read low
# [48] = locus YJL154C, strain vps35, active compounds read low
# [49] = locus YJL164C, strain tpk1, active compounds read low
# [50] = locus YJL166W, strain qcr8, active compounds read low
# [51] = locus YJL187C, strain SWE1, active compounds read low
# [52] = locus YJR066W, strain TOR1, active compounds read low
# [53] = locus YKL160W, strain elf1, active compounds read low
# [54] = locus YKR026C, strain gcn3, active compounds read low
# [55] = locus YKR091W, strain srl3, active compounds read low
# [56] = locus YLL001W, strain dnm1, active compounds read low
# [57] = locus YLL026W, active compounds read low
# [58] = locus YLL041C, strain sdh2, active compounds read low
# [59] = locus YLR027C, strain aat2, active compounds read low
# [60] = locus YLR113W, strain HOG1, active compounds read low
# [61] = locus YLR221C, strain rsa3, active compounds read low
# [62] = locus YLR258W, strain gsy2, active compounds read low
# [63] = locus YLR262C, strain YPT6 (second series), active compounds read low
# [64] = locus YLR320W, strain mms22, active compounds read low
# [65] = locus YLR342W, strain FKS1, active compounds read low
# [66] = locus YLR357W, strain rsc2, active compounds read low
# [67] = locus YLR370C, strain arc18, active compounds read low
# [68] = locus YLR384C, strain iki3, active compounds read low
# [69] = locus YML120C, strain ndi1, active compounds read low
# [70] = locus YMR058W, strain fet3, active compounds read low
# [71] = locus YMR125W, strain sto1, active compounds read low
# [72] = locus YMR129W, active compounds read low
# [73] = locus YMR205C, strain PFK2, active compounds read low
# [74] = locus YMR231W, strain pep5, active compounds read low
# [75] = locus YNL071W, strain lat1, active compounds read low
# [76] = locus YNL183C, strain NPR1, active compounds read low
# [77] = locus YNL209W, strain ssb2, active compounds read low
# [78] = locus YNL248C, strain rpa49, active compounds read low
# [79] = locus YNL322C, strain KRE1 (second series), active compounds read low
# [80] = locus YNR049C, strain mso1, active compounds read low
# [81] = locus YOR001W, strain rrp6, active compounds read low
# [82] = locus YOR070C, strain gyp1, active compounds read low
# [83] = locus YOR080W, strain dia2, active compounds read low
# [84] = locus YOR083W, strain WHI5, active compounds read low
# [85] = locus YOR106W, strain vam3, active compounds read low
# [86] = locus YOR231W, strain MKK1, active compounds read low
# [87] = locus YOR265W, strain rbl2, active compounds read low
# [88] = locus YOR270C, strain vph1, active compounds read low
# [89] = locus YOR290C, strain snf2, active compounds read low
# [90] = locus YPL051W, strain arl3, active compounds read low
# [91] = locus YPL078C, strain atp4, active compounds read low
# [92] = locus YPL106C, strain sse1, active compounds read low
# [93] = locus YPL240C, strain hsp82, active compounds read low
# [94] = locus YPL256C, strain CLN2, active compounds read low
smiles,measurement,setting,value
C/C(=C\C(=O)OCCCCCCCCC(=O)O)C[C@@H]1OC[C@H](C[C@@H]2O[C@H]2[C@@H](C)[C@H](C)O)[C@@H](O)[C@H]1O,normalized growth,[1],0.96
same,normalized growth,[2],0.958
same,normalized growth,[3],0.96
same,normalized growth,[4],0.987
same,normalized growth,[5],0.961
same,normalized growth,[6],0.979
same,normalized growth,[7],0.929
same,normalized growth,[8],0.938
same,normalized growth,[9],0.986
same,normalized growth,[10],0.972
same,normalized growth,[11],0.967
same,normalized growth,[12],0.965
same,normalized growth,[13],0.957
same,normalized growth,[14],0.952
same,normalized growth,[15],0.973
same,normalized growth,[16],0.982
same,normalized growth,[17],0.956
same,normalized growth,[18],0.982
same,normalized growth,[19],0.99
same,normalized growth,[20],0.936
same,normalized growth,"locus YDR195W, strain ref2",0.964
same,normalized growth,[21],0.988
same,normalized growth,[22],0.951
same,normalized growth,[23],0.963
same,normalized growth,[24],0.941
same,normalized growth,[25],0.969
same,normalized growth,[26],0.968
same,normalized growth,[27],0.967
same,normalized growth,[28],0.99
same,normalized growth,[29],0.974
same,normalized growth,[30],0.93
same,normalized growth,[31],0.959
same,normalized growth,[32],0.984
same,normalized growth,[33],0.973
same,normalized growth,[34],0.979
same,normalized growth,[35],0.965
same,normalized growth,[36],1.01
same,normalized growth,[37],0.912
same,normalized growth,[38],0.985
same,normalized growth,[39],0.987
same,normalized growth,[40],0.895
same,normalized growth,[41],0.919
same,normalized growth,[42],0.98
same,normalized growth,[43],0.96
same,normalized growth,[44],0.965
same,normalized growth,[45],0.898
same,normalized growth,[46],0.954
same,normalized growth,[47],0.993
same,normalized growth,[48],0.968
same,normalized growth,[49],0.98
same,normalized growth,[50],1
same,normalized growth,[51],0.976
same,normalized growth,[52],0.916
same,normalized growth,[53],0.982
same,normalized growth,[54],0.931
same,normalized growth,[55],0.971
same,normalized growth,[56],0.949
same,normalized growth,[57],0.971
same,normalized growth,[58],0.965
same,normalized growth,[59],0.965
same,normalized growth,[60],0.827 (active)
same,normalized growth,[61],0.982
same,normalized growth,[62],0.968
same,normalized growth,[63],0.962
same,normalized growth,[64],0.968
same,normalized growth,[65],0.953
same,normalized growth,[66],0.977
same,normalized growth,[67],0.957
same,normalized growth,[68],0.952
same,normalized growth,[69],0.979
same,normalized growth,[70],0.989
same,normalized growth,[71],0.962
same,normalized growth,[72],0.974
same,normalized growth,[73],0.896
same,normalized growth,[74],0.961
same,normalized growth,[75],0.989
same,normalized growth,[76],0.89
same,normalized growth,[77],1
same,normalized growth,[78],1.02
same,normalized growth,[79],0.947
same,normalized growth,[80],0.951
same,normalized growth,[81],0.991
same,normalized growth,[82],0.969
same,normalized growth,[83],0.948
same,normalized growth,[84],0.996
same,normalized growth,[85],0.979
same,normalized growth,[86],0.904
same,normalized growth,[87],0.982
same,normalized growth,[88],0.987
same,normalized growth,[89],0.979
same,normalized growth,[90],0.984
same,normalized growth,[91],1
same,normalized growth,[92],0.906
same,normalized growth,[93],0.975
same,normalized growth,[94],0.911
CC(C(=O)O)[C@H]1CCC2C3CC=C4C[C@@H](O)CC[C@]4(C)C3CC[C@@]21C (stereo not given in full),normalized growth,[1],0.939
same,normalized growth,[2],0.627 (active)
same,normalized growth,[3],1.03
same,normalized growth,[4],1.03
same,normalized growth,[5],0.979
same,normalized growth,[6],1
same,normalized growth,[7],1.02
same,normalized growth,[8],1.04
same,normalized growth,[9],1.02
same,normalized growth,[10],1.03
same,normalized growth,[11],0.977
same,normalized growth,[12],1
same,normalized growth,[13],1.03
same,normalized growth,[14],1.04
same,normalized growth,[15],1.05
same,normalized growth,[16],1.04
same,normalized growth,[17],1.04
same,normalized growth,[18],0.988
same,normalized growth,[19],0.562 (active)
same,normalized growth,[20],1.04
same,normalized growth,"locus YDR195W, strain ref2",1.35 [resistant] (active)
same,normalized growth,[21],1.02
same,normalized growth,[22],1.05
same,normalized growth,[23],1.02
same,normalized growth,[24],0.733 (active)
same,normalized growth,[25],1.02
same,normalized growth,[26],1.03
same,normalized growth,[27],1.05
same,normalized growth,[28],1.01
same,normalized growth,[29],1.04
same,normalized growth,[30],1.02
same,normalized growth,[31],1.08
same,normalized growth,[32],0.953
same,normalized growth,[33],1.03
same,normalized growth,[34],0.981
same,normalized growth,[35],1.04
same,normalized growth,[36],1.03
same,normalized growth,[37],0.989
same,normalized growth,[38],1.04
same,normalized growth,[39],1.02
same,normalized growth,[40],1.04
same,normalized growth,[41],1.03
same,normalized growth,[42],0.967
same,normalized growth,[43],1.02
same,normalized growth,[44],1.03
same,normalized growth,[45],1.02
same,normalized growth,[46],1.04
same,normalized growth,[47],1.03
same,normalized growth,[48],1.04
same,normalized growth,[49],0.973
same,normalized growth,[50],0.97
same,normalized growth,[51],1.01
same,normalized growth,[52],0.98
same,normalized growth,[53],1
same,normalized growth,[54],1.04
same,normalized growth,[55],1.05
same,normalized growth,[56],1.01
same,normalized growth,[57],1.03
same,normalized growth,[58],1.03
same,normalized growth,[59],1.01
same,normalized growth,[60],1.06
same,normalized growth,[61],0.996
same,normalized growth,[62],1.02
same,normalized growth,[63],0.485 (active)
same,normalized growth,[64],0.919
same,normalized growth,[65],1.03
same,normalized growth,[66],1.1
same,normalized growth,[67],1.01
same,normalized growth,[68],1.04
same,normalized growth,[69],1.01
same,normalized growth,[70],1
same,normalized growth,[71],1.03
same,normalized growth,[72],1.03
same,normalized growth,[73],1.02
same,normalized growth,[74],1.02
same,normalized growth,[75],0.989
same,normalized growth,[76],0.971
same,normalized growth,[77],1.03
same,normalized growth,[78],0.963
same,normalized growth,[79],1.06
same,normalized growth,[80],1.05
same,normalized growth,[81],0.997
same,normalized growth,[82],0.962
same,normalized growth,[83],1.03
same,normalized growth,[84],0.983
same,normalized growth,[85],1.01
same,normalized growth,[86],1.06
same,normalized growth,[87],1.02
same,normalized growth,[88],0.961
same,normalized growth,[89],0.995
same,normalized growth,[90],0.963
same,normalized growth,[91],1
same,normalized growth,[92],1.26 [resistant] (active)
same,normalized growth,[93],1.04
same,normalized growth,[94],1.06
